Screens (PubChem)
HT1080-NT tox: qHTS for induction of synthetic lethality in tumor cells producing 2HG: qHTS for the HT-1080-NT fibrosarcoma cell line; hit rate 1.6% among 360,000; Potency, µM (titrated, usually from 46.1 µM), actives largely listed as cytotoxic; HT-1080-NT fibrosarcoma viability, CellTiter-Glo ATP luminescence, 48 h;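 note: NT is the 2HG producing partner of a matched IDH1 knockdown line; nearly all actives have a fitted effect of over 55% in size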
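Luminescent CellTiter-Glo readout after 48 hours of compound exposure at 37 degrees C defined viability of HT-1080-NT cells. Activity was normalized to DMSO wells and cell-free media wells; concentration-response curves were fitted and assigned curve classes.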
SW480 rerep: A quantitative high throughput screen for small molecules that induce DNA re-replication in SW480 colon adenocarcinoma cells | SW480 DNA re-replication, Hoechst DNA content imaging, 48 h | Potency, µM (highest dose often 46.1 µM), actives largely listed as activators | hit rate 1.8% among 340,000; note: nearly all actives have a fitted effect of over 55% in size
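250 cells/well; 23 nL cpd via pin tool; 48 hr, 37 C, 5% CO2; Hoechst 40 min; imager read of total nuclear intensity, ex 405/em 500-530 nm.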
KB-V1 MDR tox: qHTS assay for MDR1-selective chemotherapeutics: Primary screen using the drug-selected MDR subline cells KB-V1 | KB-V1 MDR cells viability, CellTiter-Glo, 72 h | Potency, µM (doses to about 46.1 µM), actives largely listed as cytotoxic | hit rate 3.4% among 400,000; note: nearly all actives have a fitted effect of over 60% in size
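KB-V1 MDR subline cells in DMEM (phenol-red free, 10% FBS) exposed to compounds in qHTS concentration series for 72 h at 37 degrees C. Viability read by CellTiter-Glo luminescence; concentration-effect curves fitted after normalization and correction.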
HT1080 IDH1KD tx: qHTS for induction of synthetic lethality in tumor cells producing 2HG: qHTS for the HT-1080-IDH1KD cell line; HT-1080 IDH1 knockdown viability, ATP luminescence, 48 h; Potency, µM (series often up to 46.1 µM), hits mostly cytotoxic; hit rate 2% among 360,000; AID 686971, 2013
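Cytotoxicity counter-line: IDH1KD HT-1080, 48 h, CellTiter-Glo. Curves classed by r2, magnitude and activity.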
KB-3-1 tox: qHTS assay for MDR1-selective chemotherapeutics: Primary screen using the parental adenocarcinoma cell KB-3-1. KB-3-1 viability, CellTiter-Glo ATP luminescence, 72 h. Potency, µM (top dose mostly 46.1 µM), most hits filed as cytotoxic. hit rate 1.4% among 400,000. AID 1347075, 2019; note: nearly all actives have a fitted effect of over 60% in size
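Viability of parental KB-3-1 cells, measured by CellTiter-Glo luminescence, followed a 72 h incubation at 37 °C with pinned compounds in phenol-red-free DMEM containing 10% FBS.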
MCF10A rereplic: A quantitative high throughput screen for small molecules that induce DNA re-replication in MCF 10a normal breast cells; AID 624296, 2012; MCF 10A DNA re-replication, Hoechst nuclear intensity, 48 h; hit rate 2.9% among 350,000; Potency, µM (top dose mostly 46.1 µM), usual class: activators; note: nearly all actives have a fitted effect of over 50% in size
Hits are given with their value; - = inactive; ? = inconclusive; . = not tested or not shown. Most compounds without a hit are left out; they make up all but 7.9% or so of the library. Calls come from the whole dose curve; as a rule, active = well fitted curve in the direction sought with a large enough effect; inconclusive = small, poorly fitted or top-dose-only effect, or another doubt; inactive = no such curve, though single readings can be large; an effect the other way counts as inactive or inconclusive.

SMILES	HT1080-NT tox	SW480 rerep	KB-V1 MDR tox	HT1080 IDH1KD tx	KB-3-1 tox	MCF10A rereplic
C/C(=N\NC(N)=S)C12CC3CC(CC(C3)C1)C2	5µM	26µM	-	6.3µM	-	7.3µM
CC(=O)O[C@@]12CO[C@@H]1C[C@H](OC1OCC(O)C(O)C1O)[C@@]1(C)C(=O)[C@H](O)C3=C(C)[C@@H](OC(=O)[C@H](O)[C@@H](NC(=O)c4ccccc4)c4ccccc4)C[C@@](O)([C@@H](OC(=O)c4ccccc4)C12)C3(C)C (stereo partly specified)	3.3µM	5.8µM	-	5.8µM	1µM	0.58µM
COc1cc(C(=O)OCc2cc(=O)c(O)co2)ccc1OC(F)F	?	-	-	-	-	-
O=c1c2ccccc2nc(/C=C/c2ccc(O)cc2)n1-c1ccccc1O	-	-	-	-	21µM	21µM
O=C(Cc1ccc(S(=O)(=O)N2CCCC2)s1)N1CCN(c2ccc(F)cc2)CC1	-	?	?	-	-	-
N#Cc1ccccc1NC(=O)c1cccn(Cc2ccccc2)c1=O	.	.	-	.	-	.
CC(C)(C)OC(=O)COc1cc(OCC(=O)OC(C)(C)C)c2c(=O)cc(-c3ccccc3)oc2c1	?	-	21µM	?	-	-
O=c1[nH]c(CN2CC=C(c3ccccc3)CC2)nc2scc(-c3ccccc3)c12	-	-	?	-	?	18.4µM
NCC[C@H](O)C(=O)N[C@H]1C[C@@H](N)[C@@H](O[C@H]2O[C@@H](CN)[C@@H](O)[C@@H](O)[C@@H]2N)[C@@H](O[C@H]2O[C@@H](CO)[C@@H](O)[C@@H]2O)[C@@H]1O	.	-	.	.	.	-
Cc1onc(-c2ccccc2Cl)c1C(=O)OCC(=O)c1ccc2c(c1)OCCO2	-	-	?	-	-	?
Oc1cc[c]([Hg][Cl])cc1	.	?	.	.	.	1.06µM
COc1cc(C2C(C#N)=C(N)Oc3cc(O)ccc32)cc(OC)c1OC (stereo unspecified)	0.56µM	-	?	?	2.9µM	-
CC1OC(OC2C=C3CCC4C(CCC5(C)C(c6ccc(=O)oc6)CCC45O)C3(C)CC2)C(O)C(OC2OC(CO)C(O)C(O)C2O)C1O (stereo unspecified)	0.21µM	?	?	0.18µM	?	-
C=CCNc1nnc(Sc2ncccc2[N+](=O)[O-])s1	-	?	-	-	-	?
COc1cccc(CCNCc2cccc(C(F)(F)F)c2)c1	-	-	-	-	-	-
COC1CC(O[C@H]2/C(C)=C/CC3CC(C[C@]4(CCC(C)C(C5CCCCC5)O4)O3)OC(=O)[C@H]3C=C(C)/C(=N/O)C4OC/C(=C\C=C\[C@@H]2C)[C@@]43O)OC(C)C1O (stereo partly specified)	.	-	.	.	.	?
Cc1cc(C)c(N)cc1C	-	?	-	-	-	?
CCOC(=O)Cc1csc(NC(=O)c2c(O)c3ccccc3n(CCC(C)C)c2=O)n1	-	-	8.2µM	-	?	-
[S]=[Sb][S][Sb]=[S]	.	-	.	.	.	-
NS(=O)(=O)c1ccc(CCNc2ccn3nc(-c4cccc(C(F)(F)F)c4)cc3n2)cc1	?	.	-	-	-	.
CCC12CN3CC(CC)(CN(C1)C3c1ccccn1)C2=O (stereo unspecified)	.	.	-	.	-	.
CCCc1nc(SCC(=O)N2CCc3ccccc3C2)c2ccccc2n1	?	?	-	?	-	?
CCC(CO)Nc1ccc([N+](=O)[O-])c2cccnc12 (stereo unspecified)	-	-	18µM	-	?	-
Cc1nonc1OCCNc1ccc([N+](=O)[O-])c2cccnc12	-	0.52µM	?	-	-	-
COc1cccc(CNCC(O)(c2ccc(Cl)cc2)c2ccc(Cl)cc2)c1	?	?	15µM	?	?	?
SMILES	HT1080-NT tox	SW480 rerep	KB-V1 MDR tox	HT1080 IDH1KD tx	KB-3-1 tox	MCF10A rereplic
CC(=O)[C@H]1CCC2C3CC[C@H]4C[C@@H](O)CC[C@]4(C)C3CC[C@@]21C (stereo partly specified)	-	-	?	-	-	-
O=c1[nH]c2ccccc2n1C1CCN(C(c2ccccc2OC(F)(F)F)c2nnnn2-c2ccc3c(c2)OCCO3)CC1 (stereo unspecified)	?	.	?	23.1µM	?	.
CC1CC(C)CC(C)C(O)C(C#N)=CC=CCC(C2CCCC2C(=O)O)OC(=O)CC(O)C(C)C1 (stereo unspecified)	0.0092µM	?	6.5µM	0.18µM	1.2µM	0.13µM
Cc1ccc(-n2c(-c3cccs3)nc3ccccc3c2=O)cc1	-	-	23µM	-	-	-
C[N+]1([O-])[C@@H]2CC[C@H]1CC(OC(=O)[C@@H](CO)c1ccccc1)C2 (stereo partly specified)	.	-	.	.	.	-
CC(C)CCNC(=O)c1c(N)n(CC2CCCO2)c2nc3ccccc3nc12 (stereo unspecified)	?	5.17µM	?	?	?	2.31µM
CCOC(=O)c1c(C)n(Cc2ccc(F)cc2)c2ccc(O)cc12	-	?	16µM	-	?	-
COc1cc(-c2ccc(-[n+]3nc(-c4ccccc4)nn3-c3ccc([N+](=O)[O-])cc3)c(OC)c2)ccc1-[n+]1nc(-c2ccccc2)nn1-c1ccc([N+](=O)[O-])cc1	.	?	.	.	.	-
Cc1ccc2c(CN3CC=C(c4ccccc4)CC3)cc(=O)oc2c1C	-	-	-	-	-	-
O=C(CSC1c2ccccc2-c2ccccc21)N/N=C/c1ccccc1O	4.5µM	?	5.2µM	?	?	2.1µM
F/C(COc1ccc2c(c1)[nH]c1ccccc12)=C1/CN2CCC1CC2	.	-	.	.	.	-
O=C(CN1CCOCC1)c1cccc([N+](=O)[O-])c1	.	.	-	.	?	.
COc1ccc(CN2Cc3cnnn3-c3ccccc3C2c2ccccc2)cc1 (stereo unspecified)	?	?	?	?	?	16.4µM
COc1cc(OC)c(/C=C2\C(=O)Nc3ccccc32)c(OC)c1	?	12µM	8.2µM	2.6µM	4.1µM	5.2µM
O=c1ccc2c(O)c3ccoc3cc2o1	-	0.18µM	-	-	-	-
